Screens from PubChem.
Shown are actives, neighbours in structure and some others; about 21% of the full set was active somewhere.
Pf growth 96h – Primary qHTS for delayed death inhibitors of the malarial parasite plastid, 96 hour incubation | 6.9% of 320,000 active | P. falciparum luciferase reporter growth, 96 h | Potency, µM (top dose mostly 28.7 µM), for the others: at the highest dose activity change, negative = inhibition, most hits filed as inhibitors | AID 504834, 2011; note: potency is the fitted concentration of half-maximal effect; % is set by controls: 0 for no effect and ±100 for the full control effect
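P. falciparum expressing integrated firefly luciferase, in erythrocytes at 2% hematocrit, 0.05% parasitemia, incubated with compounds 96 h at 37 C, 5% CO2. Growth inhibition read as loss of luminescence; two-generation exposure targets delayed-death apicoplast inhibitors.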
Shiga toxin inh – A qHTS for Small Molecule Inhibitors of Shiga Toxin. inhibition, % at 38.7 µM. AID 2315, 2010. Vero cells, Shiga toxin protein synthesis inhibition reporter. 9.2% of 290,000 active; in the data active = inhibition mostly above about 28%, no sharp cut-off; inactive = mostly below about 43%; note: 0% is about no effect
CHX counter – Cycloheximide Counterscreen for Small Molecule Inhibitors of Shiga Toxin | cell reporter, cycloheximide protein synthesis inhibition counterscreen | max response, % | 12% of 300,000 active | AID 2314, 2010; in the data active = max response mostly above about 13%, no sharp cut-off; inactive = mostly below about 14%; note: read at 38.3 µM for the half of the compounds with a filed dose; 0% is about no effect
NS1 function inh – qHTS Assay for Inhibitors of Influenza NS1 Protein Function | 0.4% of 270,000 active | Potency, µM (series often up to 46.1 µM), without a hit: top-dose activity, positive = more growth; calls by dose curve; note: potency is the fitted concentration of half-maximal effect; actives are rising curves; nearly all actives have a fitted effect of over 50% in size
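Read-out: OD600 growth recovery of NS1-expressing budding yeast. Cells grown overnight at 30C in -URA glucose medium, washed, resuspended and diluted 1:100 in 2% galactose assay medium, pH 6.0. Same strain lacking NS1 served as positive control.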
Pf growth 48h – Primary qHTS for delayed death inhibitors of the malarial parasite plastid, 48 hour incubation; P. falciparum luciferase growth in erythrocytes, 48 h; Potency, µM (top dose mostly 28.7 µM), for the others: at the top dose activity change, negative = inhibition, most hits filed as inhibitors; 5.9% of 310,000 active; note: potency is the fitted concentration of half-maximal effect; % is set by controls: 0 for no effect and ±100 for the full control effect
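Luciferase-expressing parasites in RBCs, 2% Hct / 0.1% parasitemia final; RPMI 1640 + 0.5% Albumax; 37 C, 5% CO2, one generation; luminescence read-out, lower signal = inhibition.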
FBPA Giardia inh – qHTS Assay for Inhibitors of Fructose-1,6-bisphosphate Aldolase from Giardia Lamblia. A8B2U2. Potency, µM (doses to about 59.6 µM), for the others: at the highest dose activity, negative = inhibition, hits mostly inhibitors. purified Giardia FBPA. 0.71% of 290,000 active; note: potency is the fitted concentration of half-maximal effect; % is set by controls: 0 for no effect and ±100 for the full control effect; nearly all actives have a fitted effect of over 55% in size
Target sequence (A8B2U2 whole entry, looked up): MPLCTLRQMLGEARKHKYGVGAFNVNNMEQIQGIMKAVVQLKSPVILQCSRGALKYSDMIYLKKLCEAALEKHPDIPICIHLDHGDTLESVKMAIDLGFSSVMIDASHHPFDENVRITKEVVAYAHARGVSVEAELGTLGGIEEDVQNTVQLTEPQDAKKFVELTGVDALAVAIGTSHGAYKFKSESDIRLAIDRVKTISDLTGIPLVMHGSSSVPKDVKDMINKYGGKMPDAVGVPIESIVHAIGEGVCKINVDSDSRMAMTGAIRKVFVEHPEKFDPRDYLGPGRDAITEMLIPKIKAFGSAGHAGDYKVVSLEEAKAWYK
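Giardia FBPA (40 nM reagent) was preincubated 10 min at RT with compound (up to 57.5 uM final), then substrate plus GAPDH/TPI/NAD/arsenate coupling system with diaphorase/resazurin was added; resorufin fluorescence (525/598 nm) was read after 20 min.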
* = called active by the depositor; i = inactive; ? = inconclusive; / = no result given; [ ] = dose if it differs, or a comment. Unless noted, calls come from the whole dose curve; as a rule, active = well fitted curve in the direction sought with a large enough effect; inconclusive = small, poorly fitted or top-dose-only effect, or another doubt; inactive = no such curve, though single readings can be large; an effect the other way counts as inactive or inconclusive.

SMILES	Pf growth 96h	Shiga toxin inh	CHX counter	NS1 function inh	Pf growth 48h	FBPA Giardia inh
Cc1ccc(CNC(=O)c2ccc(CNS(=O)(=O)c3ccc4c(c3)C(C)(C)C(=O)N4C)cc2)o1	-6.2%	-2.6	0.8	10.7%	?	-5.5%
CCN(CC)C(=O)c1ccc(NS(=O)(=O)c2ccc3[nH]c(=O)[nH]c3c2)cc1	8.28µM*	-12.3	-1.3	2.0%	11.7µM*	/
COc1cccc(CN(C)C(=O)c2cc(-c3ccc(F)cc3)nc3ccccc23)c1	13.1µM*	-14.3	-3.6	10.0%	?	/
Cc1nn(CC(=O)N2CCC(C)CC2)c(=O)c2nn(-c3ccccc3)c(C)c12	?	0.8	-3.5	2.8%	0.2%	?
N#Cc1ccc(NCCc2ccccn2)c([N+](=O)[O-])c1	56.5%	-0.7	8.0	-2.0%	49.0%	1.4%
Cc1nc(CC(=O)Nc2nc(-c3ccccc3)cs2)cs1	?	80.3*	28.8*	-53.8%	44.7%	-14.8%
CCOc1cccc(CN2CCCC(N3CCN(c4cccc(Cl)c4)CC3)C2)c1O (configuration not stated)	3.7µM*	-5.3	-1.6	8.5%	?	4.8%
O=C(CC1CS(=O)(=O)CC1CC(=O)Oc1ccccc1F)Oc1ccccc1F (configuration not stated)	6.3%	-3.5	-3.6	-33.5%	-5.4%	0.9%
Cc1ccc(SCC(=O)NCc2ccccc2)cc1	?	71.3*	21.3*	-15.1%	2.3%	-4.7%
COC(=O)C(O)(c1ccc(N(C)C(=O)OC(C)C)cc1)C(F)(F)F (configuration not stated)	6.4%	5.6	9.7	5.2%	/	9.5%
CC1CCN(CCc2nc3cc(NC(=O)COc4ccccc4)ccc3n2C)CC1	?	7.1	6.1	7.5%	?	/
CC(C)C12CN3CCN(CC(C3)/C1=N\NC(=O)Nc1ccccc1)C2	6.6%	-10.6	-5.6	-4.0%	9.9%	6.9%
O=C(Nc1ccc(Cl)cc1)Nc1nnc(-c2ccncc2)s1	?	-7.9	-0.5	-4.8%	17.4%	0.0%
O=C(N/N=C/c1ccc[nH]1)c1ccccc1OCc1ccccc1Cl	?	10.7	14.8*	/	-16.8%	-12.0%
O=c1[nH]c2ccccc2c2ccccc12	42.9%	-19.9	-3.2	-20.5%	11.1%	-3.5%
CCN(CC)S(=O)(=O)c1ccc2c(c1)c(C(=O)O)cn2C	6.57µM*	-24.3	-2.0	1.9%	7.7%	-9.3%
Cc1ccc(S(=O)(=O)N/N=C/c2cccc3nccnc23)cc1	-7.5%	-8.8	0.3	3.1%	-2.0%	-9.4%
O=C(Nc1ccc(O)c(-c2nc3ccccc3s2)c1)c1cccs1	2.1%	8.7	0.2	7.4%	-3.7%	-0.4%
COc1cc(NC(=O)C(C)N2CCN(C(=O)C3CC3)CC2)cc(OC)c1 (configuration not stated)	?	/	/	/	-3.8%	/
CC(=O)Nc1ccc(S(=O)(=O)Nc2cccc(-c3ccc4nncn4n3)c2)cc1	2.08µM*	-7.3	-3.3	/	-25.9%	0.1%
O=C(/C=C/c1cccs1)Nc1scc(-c2ccccc2)c1C(=O)O	121.9%	91.5*	44.2*	/	467.0%	?
O=c1c(Cl)c(N2CCN(S(=O)(=O)c3ccc(F)cc3)CC2)cnn1-c1cccc(Cl)c1	6.57µM*	-13.2	4.1	2.0%	8.28µM*	-0.4%
O=C(NCCCNC(=O)c1ccc(F)cc1)c1ccc(F)cc1	22.1%	-3.6	-3.3	15.2%	16.8%	1.9%
CCOc1ccc(CNc2ccc(CNc3ncn[nH]3)cc2)cc1	?	-2.1	6.4	9.5%	44.7%	0.3%
COc1ccc(-c2nc3cnc(N(C)C)nc3n(C)c2=O)cc1	/	/	/	/	/	0.8%
Oc1ccc(C[C@@H]2CNCCN2CCc2cccc(F)c2)cc1	43.2%	/	/	/	?	/
